This is an account of results in PubChem BioAssay (NCATS).

“And” between values parts separate entries of the source, which are not always exact repeats. Equal values may be shown once. Records with an inconclusive call do not appear. The source made the active and inactive calls. Unless noted, the call rests on the fitted dose curve; in most records, active means well fitted inhibition curve with a large enough effect; inconclusive means small, poorly fitted or top-dose-only effect; inactive means flat fitted curve, though single readings scatter. Some results are limits rather than exact numbers.

For test [1], the target named is Cytochrome P450 1A2 (Homo sapiens) (UniProt P05177). Briefly: p450-cyp1a2 (AID 410; calls by dose curve;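 further: -100% = full effect of reference inhibitor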). The essentials: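 20nM CYP1A2, 100uM Luciferin-ME (=Km), 100mM KPO4; cpd 10 min RT; +NADPH regen, 60 min RT; stop/detect 20 min; luminescence. Normalized to furafylline 57 uM = full inhibition.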
Test [2] has as its target Glucocorticoid receptor (Homo sapiens) (UniProt P04150). The test is described as follows: GR-GFP Redistribution (AID 450;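 active means compounds whose dose series gives a full or clear partial fitted curve of increased nuclear translocation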; further: potency means the concentration at half of the fitted maximal effect). To be noted: U2OS GR-GFP nuclear translocation, laser cytometry, 2 h.
Test [3] shares this target. The test is described as follows: GR-EFC Redistribution (AID 451; calls by dose curve; further: potency means the concentration at half of the fitted maximal effect). Conditions: CHO-K1 GR-EFC translocation, beta-gal luminescence, 2 h. Put shortly: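 CHO-K1 cells stably expressing nuclear-localized β-gal enzyme acceptor and GR fused C-terminally to the enzyme donor fragment; ligand-driven nuclear translocation restores β-gal by complementation. Compounds titrated up to 46 uM final, 2 h at 37 °C; luminescence read.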

For test [4], the target named is Mitogen-activated protein kinase 10 (Mus musculus) (UniProt Q61831). The test is described as follows: JNK3 AlphaScreen Assay (AID 530; active means well fitted curve in either direction with a large enough effect, not every such curve was filed as active;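 further: kinase came from lysate of stimulated human HepG2 cells; signal reports phosphorylation of biotinylated GST-cJun 1-79 at Ser73 with 10 µM ATP; on the % scale 0 is the no-effect control and ±100 the full control effect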). Put shortly: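 Biotinylated GST-cJun(1-79) served as substrate for JNK3 in HepG2 lysates stimulated with IL-1beta and TNF-alpha. ATP was 10 uM final, pH 7.6. Ser73 phosphorylation was quantified by AlphaScreen (680 nm excitation).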
(Bead proximity is the source of the signal in Alpha formats.)

A short description of test [5]: qHTS Assay for Lipid Storage Modulators (AID 1519; calls by dose curve). Conditions: Drosophila S3 cells, BODIPY lipid droplet/cell ratio, laser cytometry, cells loaded with oleic acid. Put shortly: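 Cells seeded at 5,000 per well were treated with compounds over a concentration series and loaded with oleic acid (400 uM, as added). Lipid droplet fluorescence (488 nm excitation, 500-530 nm channel) was read by laser-scanning cytometry and normalized to 20 uM Triacsin C.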
A general note: Quantitative high-throughput screening tests each substance at several concentrations.

Test [6] is described as follows: AP1 Signaling Pathway (AID 357; active means well fitted curve in either direction with a large enough effect, not every such curve was filed as active;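 further: ME-180 reporter cells stimulated with EGF at its EC50 level; on the % scale 0 is the no-effect control and ±100 the full control effect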). Put shortly:
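Modulation of EGF-driven AP-1 transcription was assessed with a beta-lactamase reporter in ME-180 cells. Compound and EC50 EGF were co-incubated 5 hours at 37 °C before 2.5-hour CCF4 loading at room temperature and dual-emission reading.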

The nature of test [7]: NFAT Signaling Pathway (AID 444; active means well fitted curve in either direction with a large enough effect, not every such curve was filed as active;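 further: carbachol stimulus at about its EC50 of 1 µM final; on the % scale 0 is the no-effect control and ±100 the full control effect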). Conditions: Jurkat NFAT-bla M1, carbachol, beta-lactamase ratio, 5 h; at 17.2 µM (top of the series). Put shortly: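 Jurkat cells carrying an NFAT-driven β-lactamase reporter and co-transfected muscarinic M1 receptor were treated with compound plus carbachol (1 uM final, an EC50 level) for 5 h at 37 °C. CCF4 loading followed for 1 h at RT; 460/530 nm ratio gave %activity.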

Test [8] is described as follows: Stat Signaling Pathway (AID 446; active means well fitted curve in either direction with a large enough effect, not every such curve was filed as active;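 further: ME-180 cervical cancer cells given 40 pM IL-6 alongside compound; SIE-controlled beta-lactamase reporter measured as 460/530 nm FRET emission ratio; on the % scale 0 is the no-effect control and ±100 the full control effect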). The essentials: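 Compound effects on IL-6-induced STAT reporter activity were measured in ME-180 cells. After overnight culture, cells were co-treated with 40 pM IL-6 for 5 hrs before beta-lactamase substrate loading at room temperature.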
In test [9] the target is 3',5'-cyclic-AMP phosphodiesterase 4B (Homo sapiens) (UniProt Q07343). The test is described as follows: qHTS Assay for Inhibitors of PDE-IV (AID 607; active means well fitted activation curve with a large enough effect in the main read-out, with a control signal flat, not every such curve was filed as active; further: % of control where 0% means no effect). The essentials:
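ACTOne HEK293 cells carry a modified cAMP-gated CNG channel and express endogenous PDE4; plated 1000 cells/well, compounds up to 22.9 uM final. Membrane-potential dye fluorescence (ex 535/em 590) was read; parental cells received 10 uM forskolin + 100 uM RO 20-1724.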

Test [10] has as its target Luciferin 4-monooxygenase (Photinus pyralis) (UniProt P08659). The test is described as follows: Biochemical firefly luciferase enzyme assay for NPC (AID 624030).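 Further: purified P. pyralis luciferase at 10 nM with luciferin and ATP substrate; 0% = DMSO and -100% = full luciferase inhibition by PTC124 control; nearly all actives have a fitted effect of over 70% in size.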 The essentials:
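Counter-screen for direct inhibition of the luciferase enzyme by approved-drug library compounds, run at 10 nM enzyme in 50 mM Tris acetate (final). Luminescence was read within 5 min of enzyme-buffer addition and normalized to PTC124 versus DMSO (0%).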

Test [11] is described as follows: qHTS profiling for inhibitors of Plasmodium falciparum proliferation (AID 504749).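 Further: 0% = DMSO vehicle and full inhibition = artemisinin control; nearly all actives have a fitted effect of over 60% in size.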 Conditions: P. falciparum in erythrocytes, SYBR Green DNA, 72 h. Put shortly:
(§1)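 Fluorescence of SYBR Green-bound parasite DNA, read at 485/535 nm, served as the growth measure. Infected erythrocytes were cultured with compound 72 h; artemisinin (0.29 uM) and DMSO wells defined the normalization range.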

Test [12] relates to 3D7. Described as above. Conditions: P. falciparum in erythrocytes, SYBR Green DNA, 72 h; series mostly up to 28.7 µM. Put shortly:
as §1

The test system of test [13] is C2A. The description is as above. Conditions: P. falciparum in erythrocytes, SYBR Green DNA, 72 h; series mostly up to 28.7 µM. The essentials:
as §1

The subject of test [14] is CP211. Described as above. Conditions: P. falciparum in erythrocytes, SYBR Green DNA, 72 h; series mostly up to 28.7 µM. Put shortly:
as §1

The test system of test [15] is CP217. The test is described as above. Conditions: P. falciparum in erythrocytes, SYBR Green DNA, 72 h; series mostly up to 28.7 µM. Put shortly: as §1
Test [16] deals with CP252. Described as above. To be noted: P. falciparum in erythrocytes, SYBR Green DNA, 72 h; series mostly up to 12.8 µM. The essentials:
as §1

In test [17] the test system is CP262. The test is described as above. To be noted: P. falciparum in erythrocytes, SYBR Green DNA, 72 h; series mostly up to 28.7 µM. Put shortly: as §1
Test [18] concerns CP286. Described as above. Conditions: P. falciparum in erythrocytes, SYBR Green DNA, 72 h; series mostly up to 28.7 µM. Put shortly:
as §1

Test [19] concerns ECU. Described as above. To be noted: P. falciparum in erythrocytes, SYBR Green DNA, 72 h; series mostly up to 28.7 µM. Put shortly:
as §1

The target of test [20] is Ubiquitin carboxyl-terminal hydrolase 1 (Homo sapiens) (UniProt O94782). Briefly: Inhibitors of USP1/UAF1: Pilot qHTS (AID 504865). Further: nearly all actives have a fitted effect of over 35% in size. Further: potency means the concentration at half of the fitted maximal effect. The essentials:
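USP1/UAF1 complex (1nM) preincubated with compound 15 min at room temperature, then Ub-Rho substrate (150nM final) added. Fluorescence read kinetically at 480/540 nm, 6 reads every 60 seconds. Buffer: 50mM HEPES pH 7.8, 0.5mM EDTA, 0.1 mg/ml BSA, 1mM TCEP, 0.01% Tween-20.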

[21] abbreviates: measured here: cell count channel max response.
[22] abbreviates: measured here: lipid channel max response.

3',5'-cyclic-AMP phosphodiesterase 4B (Homo sapiens), sequence (Q07343 whole entry, looked up): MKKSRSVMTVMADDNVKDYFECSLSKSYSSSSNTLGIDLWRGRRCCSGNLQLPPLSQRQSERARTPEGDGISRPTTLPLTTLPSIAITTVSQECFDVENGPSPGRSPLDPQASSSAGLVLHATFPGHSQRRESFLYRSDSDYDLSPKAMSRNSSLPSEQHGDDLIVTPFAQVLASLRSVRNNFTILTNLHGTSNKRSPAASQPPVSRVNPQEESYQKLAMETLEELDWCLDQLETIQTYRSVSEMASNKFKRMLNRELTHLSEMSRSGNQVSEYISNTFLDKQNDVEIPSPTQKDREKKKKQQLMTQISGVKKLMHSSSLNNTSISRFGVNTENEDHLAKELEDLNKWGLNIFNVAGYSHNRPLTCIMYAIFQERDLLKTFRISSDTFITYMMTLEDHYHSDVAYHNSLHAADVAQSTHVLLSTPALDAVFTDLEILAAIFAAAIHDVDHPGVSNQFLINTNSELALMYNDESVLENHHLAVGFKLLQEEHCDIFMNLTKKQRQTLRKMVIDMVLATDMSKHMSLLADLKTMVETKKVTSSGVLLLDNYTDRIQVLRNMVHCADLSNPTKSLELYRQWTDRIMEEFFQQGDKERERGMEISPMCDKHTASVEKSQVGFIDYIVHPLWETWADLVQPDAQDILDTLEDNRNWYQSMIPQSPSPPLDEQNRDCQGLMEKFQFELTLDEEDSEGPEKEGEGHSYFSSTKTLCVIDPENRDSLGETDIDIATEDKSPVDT
Glucocorticoid receptor (Homo sapiens), sequence (P04150 whole entry, looked up, the tested form may be a part): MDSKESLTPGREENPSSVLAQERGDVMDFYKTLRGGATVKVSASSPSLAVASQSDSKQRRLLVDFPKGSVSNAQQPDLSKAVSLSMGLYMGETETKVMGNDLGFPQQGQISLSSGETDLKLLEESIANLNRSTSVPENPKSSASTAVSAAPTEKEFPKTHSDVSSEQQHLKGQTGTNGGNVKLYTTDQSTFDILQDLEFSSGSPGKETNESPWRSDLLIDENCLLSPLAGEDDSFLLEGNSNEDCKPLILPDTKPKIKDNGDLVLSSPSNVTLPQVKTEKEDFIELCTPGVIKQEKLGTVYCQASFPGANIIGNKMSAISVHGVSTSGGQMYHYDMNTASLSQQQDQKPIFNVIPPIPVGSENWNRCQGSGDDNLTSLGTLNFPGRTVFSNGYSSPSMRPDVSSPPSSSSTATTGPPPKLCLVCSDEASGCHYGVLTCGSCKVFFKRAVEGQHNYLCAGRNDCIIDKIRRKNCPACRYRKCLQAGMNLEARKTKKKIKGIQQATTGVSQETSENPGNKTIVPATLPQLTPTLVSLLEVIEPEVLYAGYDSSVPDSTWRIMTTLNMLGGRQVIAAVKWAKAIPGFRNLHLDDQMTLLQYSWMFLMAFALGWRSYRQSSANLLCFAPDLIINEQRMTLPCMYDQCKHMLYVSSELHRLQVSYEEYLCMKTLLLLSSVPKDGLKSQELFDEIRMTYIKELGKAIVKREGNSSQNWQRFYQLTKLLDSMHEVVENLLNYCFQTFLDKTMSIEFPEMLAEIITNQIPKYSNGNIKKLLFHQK
Ubiquitin carboxyl-terminal hydrolase 1 (Homo sapiens), sequence (O94782 whole entry, looked up): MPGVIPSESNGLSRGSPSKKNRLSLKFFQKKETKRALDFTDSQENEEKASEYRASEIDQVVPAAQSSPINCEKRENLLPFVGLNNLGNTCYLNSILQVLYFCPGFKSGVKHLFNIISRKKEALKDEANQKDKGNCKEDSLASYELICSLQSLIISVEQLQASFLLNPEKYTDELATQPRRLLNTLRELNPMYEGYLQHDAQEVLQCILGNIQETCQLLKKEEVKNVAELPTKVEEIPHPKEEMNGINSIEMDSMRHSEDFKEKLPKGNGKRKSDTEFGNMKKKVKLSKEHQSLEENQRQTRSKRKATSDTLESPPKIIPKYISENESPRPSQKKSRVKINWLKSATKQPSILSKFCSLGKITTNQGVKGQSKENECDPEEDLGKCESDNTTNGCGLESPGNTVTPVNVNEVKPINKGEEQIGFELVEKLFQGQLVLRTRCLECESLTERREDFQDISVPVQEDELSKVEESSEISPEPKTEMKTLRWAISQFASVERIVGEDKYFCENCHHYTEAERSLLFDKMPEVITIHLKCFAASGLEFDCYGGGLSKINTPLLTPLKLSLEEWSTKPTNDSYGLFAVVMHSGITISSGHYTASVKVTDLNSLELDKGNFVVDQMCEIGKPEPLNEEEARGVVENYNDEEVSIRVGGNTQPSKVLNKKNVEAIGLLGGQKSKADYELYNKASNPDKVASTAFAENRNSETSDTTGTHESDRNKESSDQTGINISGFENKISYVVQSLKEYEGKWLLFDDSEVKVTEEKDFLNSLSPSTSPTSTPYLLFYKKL
Luciferin 4-monooxygenase (Photinus pyralis), sequence (P08659 whole entry, looked up): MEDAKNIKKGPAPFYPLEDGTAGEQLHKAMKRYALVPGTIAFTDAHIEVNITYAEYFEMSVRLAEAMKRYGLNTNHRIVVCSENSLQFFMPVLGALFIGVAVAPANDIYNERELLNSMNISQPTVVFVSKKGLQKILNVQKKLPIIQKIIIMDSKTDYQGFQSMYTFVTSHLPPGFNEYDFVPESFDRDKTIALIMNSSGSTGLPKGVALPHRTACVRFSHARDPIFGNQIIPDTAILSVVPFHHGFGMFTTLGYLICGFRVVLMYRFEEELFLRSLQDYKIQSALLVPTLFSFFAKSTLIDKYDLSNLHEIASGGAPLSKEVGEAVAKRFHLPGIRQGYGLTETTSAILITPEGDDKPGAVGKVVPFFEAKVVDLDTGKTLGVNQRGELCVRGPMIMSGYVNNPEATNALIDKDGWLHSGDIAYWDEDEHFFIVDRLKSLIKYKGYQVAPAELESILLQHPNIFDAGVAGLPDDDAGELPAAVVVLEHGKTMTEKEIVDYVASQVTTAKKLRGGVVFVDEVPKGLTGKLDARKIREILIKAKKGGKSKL
Cytochrome P450 1A2 (Homo sapiens), sequence (P05177 whole entry, looked up): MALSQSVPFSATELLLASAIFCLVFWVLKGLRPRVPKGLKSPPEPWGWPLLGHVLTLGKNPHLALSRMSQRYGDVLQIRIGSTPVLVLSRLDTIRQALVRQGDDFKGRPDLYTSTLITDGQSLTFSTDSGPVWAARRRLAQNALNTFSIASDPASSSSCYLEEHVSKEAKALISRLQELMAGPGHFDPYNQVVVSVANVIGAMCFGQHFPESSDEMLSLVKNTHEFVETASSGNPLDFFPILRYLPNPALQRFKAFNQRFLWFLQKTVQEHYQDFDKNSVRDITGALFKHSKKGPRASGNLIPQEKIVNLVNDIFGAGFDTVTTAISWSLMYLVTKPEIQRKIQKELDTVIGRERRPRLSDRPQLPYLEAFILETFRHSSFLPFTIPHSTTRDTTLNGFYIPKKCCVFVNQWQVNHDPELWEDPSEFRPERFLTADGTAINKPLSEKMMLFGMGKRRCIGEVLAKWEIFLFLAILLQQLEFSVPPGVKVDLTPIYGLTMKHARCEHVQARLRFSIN

Regarding `COc1cc2c(c(OC)c1OC)-c1ccc(O)c(=O)cc1[C@@H](NC(C)=O)CC2`, the Potency entry in test [1] was “inactive”. Also, the Potency in test [2] and in test [3] was > 46 µM (inactive) each time. For the same compound, the call in test [4] was inactive. In addition, the activity change, negative = inhibition in test [5] (at 57.5 µM (top of the series)) was 3.54% (inactive). Moreover, the max response was determined as 16.1% in test [5] (setting [21]) and 20.6% in test [5] (setting [22]).

With `COc1ccc(C[C@H]2c3cc(OC)c(OC)cc3CCN2C)cc1OC`, the call in [6], in test [8] and in test [4] was inactive. The activity change, negative = inhibition in test [7] was -1.22% (inactive); in [5] (at 25.7 µM (top of the series)), 1.88% (inactive). In test [3], the Potency is > 20.6 µM (inactive) and > 46 µM (inactive). In addition, in test [9], the Potency entry was “inactive”. Moreover, the max response was determined as 10% in [5] (setting [21]) and 12.8% in [5] (setting [22]).

As for `C/C=C1\C[C@H](C)[C@@](O)(CO)C(=O)OCC2=CCN3CC[C@@H](OC1=O)[C@@H]23`, the compound was classed as inactive in [6], in test [8] and in [4]. Besides, the activity change, negative = inhibition is -20.5% (inactive) in [7] and 0.17% (inactive) in [5] (at 25.7 µM (top of the series)). The Potency in test [3] was > 20.6 µM (inactive). Besides, the Potency result in test [9] was “inactive”. Further, the results for the max response in test [5] (setting [21]) and in test [5] (setting [22]) were 4.82% and 5.25%, respectively.

Take `COc1cc(N)c(Cl)cc1C(=O)N[C@@H]1CN2CCC1CC2`: the Potency entry in test [1], in test [9], in test [10], in test [12], in test [13] and in [14] was “inactive” each time. Besides, the Potency result in [15], in [16], in test [17], in [18] and in [19] was “inactive” in each case. Moreover, the Potency in test [3] was > 46 µM (inactive). Besides, the activity change, negative = inhibition in [5] (at 57.5 µM (top of the series)) was 7.47% (inactive). For the same compound, the max response in test [5] (setting [21]) is 3.73%; in test [5] (setting [22]), 7.11%. Also, the activity, negative = inhibition was -0.396% (inactive) in test [11] (at 28.7 µM (top of the series), parasite line A) and 5.5% (inactive) in test [11] (at 28.7 µM (top of the series), parasite line B).

With `CC(=O)O[C@H]1CC[C@@]2(C)C(=CC[C@@H]3[C@H]2CC[C@]2(C)C(=O)CC[C@H]32)C1`, the result in test [6] and in test [4] was inactive. In addition, the figures for the activity change, negative = inhibition in [7] and in test [5] (at 25.7 µM (top of the series)) were -13.7% (inactive) and -0.861% (inactive), respectively. The Potency in [2] and in [3] was > 20.6 µM (inactive) in each case. The Potency result in test [9], in test [10], in test [12], in test [13], in test [14] and in test [15] was “inactive” throughout. Further, the Potency entry in test [16], in [17], in test [18] and in [19] was “inactive” in each case. The max response is -9.47% in [5] (setting [21]) and -12.6% in test [5] (setting [22]). Moreover, the activity, negative = inhibition is 8.47% (inactive) in test [11] (at 12.8 µM (top of the series), parasite line A) and 10.9% (inactive) in test [11] (at 12.8 µM (top of the series), parasite line B).

Turning to `CNC(=O)Oc1ccccc1OC(C)C`, in test [5] (at 57.5 µM (top of the series)), the activity change, negative = inhibition was 5.74% (inactive). The max response in test [5] (setting [21]) was 11.3%; in [5] (setting [22]) it was 18.3%. In addition, in [20], the Potency entry was “inactive”.

In the case of `CC(CCC(=O)O)C1CCC2C3CC[C@H]4CC(O)CC[C@@]4(C)C3CC[C@@]12C` (stereo partly drawn), the activity change, negative = inhibition in [5] (at 57.5 µM (top of the series)) is -0.0455% (inactive). Further, the max response in test [5] (setting [21]) stood at 5.89%; in test [5] (setting [22]), 10.6%. Further, in test [20], the Potency was 79.4 µM (active).

Regarding `C=C[C@H]1CN2CCC1C[C@@H]2C(O)c1ccnc2ccccc12` (stereo partly drawn), in test [5] (at 57.5 µM (top of the series)), the activity change, negative = inhibition is 7.24% (inactive). The values for the max response in test [5] (setting [21]) and in [5] (setting [22]) were 20.2% and 27.5%, respectively. Further, the Potency result in [20] is “inactive”.

As to `COc1cc(C2c3cc4c(cc3C(O)[C@H]3COC(=O)C23)OCO4)cc(OC)c1OC` (stereo partly drawn), the activity change, negative = inhibition in test [5] (at 57.5 µM (top of the series)) was 6.7% (inactive) and 5.22% (inactive). Moreover, the max response in test [5] (setting [21]) is -4.29% and 22%; in test [5] (setting [22]), 2.15% and 29.3%. Moreover, the Potency result in [20] was “inactive”.
